Assay outcomes from PubChem.
TIM10 inh – growth inhibitors of isogenic TIM10 control yeast, primary screen, counter-screen for tim10-1 yeast inhibitor project, luminescence, uHTS | S. cerevisiae TIM10 strain growth, BacTiter-Glo luminescence, 24 h | inhibition, % at 10 µM | 1.4% of 330,000 active | AID 463195, 2010;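 active means inhibition of 40% or more at the single tested concentration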;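 further: wild-type TIM10 isogenic control strain grown at permissive 25 °C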
tim10-1 inh – growth inhibitors of tim10-1 mutant yeast, primary screen, luminescence, uHTS. S. cerevisiae tim10-1 ts strain growth, BacTiter-Glo, 24 h. inhibition, % at 20 µM. 2.2% of 330,000 active. AID 463190, 2010;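 active means inhibition of at least 40%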;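 further: mutant grown at 25 °C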
tim23-1 inh – growth inhibitors of tim23-1 mutant yeast, primary screen, luminescence, uHTS; S. cerevisiae tim23-1 growth, BacTiter-Glo luminescence, 24 h; inhibition, % at 20 µM; 1.3% of 330,000 active; AID 463212, 2010;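 active means growth inhibition of the mutant yeast at or above 50%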;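 further: temperature-sensitive mutant grown at 25 °C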
NALP1 inh – NALP1 inflammasome inhibitors in reconstituted yeast, colorimetric, S. cerevisiae, triplicate retest | S. cerevisiae NALP1/ASC/caspase-1 growth, X-gal OD620, 72 h | 0.61% of 280,000 active | inhibition, % at 10 µM; in the data active means inhibition mostly above about 24%, no sharp cut-off; inactive means mostly below about 32%
SKKanGAS inh – S. pyogenes SKKanGAS growth inhibitors in kanamycin, primary screen, streptokinase expression inhibitor project, SKKanGAS strain, BacTiter-Glo luminescence. 6 h. inhibition, % at 7.5 µM. 1.3% of 300,000 active;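 active means mean replicate score, as percent of positive control median, at least 50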;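 further: strain carries kanamycin resistance gene driven by streptokinase promoter and grows in 40 µg/ml kanamycin; loss of luminescence reflects streptokinase promoter inhibition or plain growth inhibition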
NLRP3 yeast inh – NALP3 inflammasome inhibitors in reconstituted yeast, primary screen, luminescence, uHTS; inhibition, % at 10 µM; Yeast reconstituted NLRP3/ASC/caspase-1, beta-gal luminescence, 24 h; 0.39% of 330,000 active;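 active means inhibition of 50% or more; inactive means inhibition below 50%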
TIM10 conf – growth inhibitors of wild-type TIM10 yeast, confirmation, counter-screen for tim10-1 synthetic lethality project, single concentration, luminescence, S. cerevisiae; shares compounds with TIM10 inh; S. cerevisiae tim10 strain growth, BacTiter-Glo luminescence, 24 h; inhibition, % at 10 µM; 63% of 4,600 active; AID 463215, 2010;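 active means inhibition of yeast growth at or above a set limit in either of two replicates at 10 µM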; further: this counterscreen used the strain with wild-type TIM10
tim23-1 confirm – tim23-1 mutant yeast growth inhibitors, confirmation, luminescence, single concentration; shares compounds with tim23-1 inh; S. cerevisiae tim23-1 growth, BacTiter-Glo luminescence, 24 h; inhibition, % at 20 µM; 83% of 4,400 active; AID 463218, 2010;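 active means inhibition above about 39% in either of two replicate wells at 20 µM, limit read from the data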;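 further: temperature-sensitive tim23-1 mutant grown at 25 °C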
Hits are given with their value. An excerpt weighted towards active compounds, which were near 4.9% of everything screened.

Results for O/N=C/c1ccccc1OCc1ccc(Cl)cc1 ?
TIM10 inh: 42.5; tim10-1 inh: inactive; tim23-1 inh: 51.8; NALP1 inh: inactive; SKKanGAS inh: inactive; NLRP3 yeast inh: inactive; TIM10 conf: inactive; tim23-1 confirm: 58.5

How did NC(N)=N/N=C/c1cccc(Cl)c1Cl do in these assays?
TIM10 inh: inactive; tim10-1 inh: inactive; tim23-1 inh: inactive; NALP1 inh: inactive; SKKanGAS inh: inactive; NLRP3 yeast inh: inactive

Results for Oc1ccc(-c2cc(-c3ccc(O)cc3)nc(-c3ccccc3)n2)cc1 ?
TIM10 inh: 67.1; tim10-1 inh: inactive; tim23-1 inh: 61.3; NALP1 inh: inactive; SKKanGAS inh: 103.1; NLRP3 yeast inh: inactive; TIM10 conf: 62.7; tim23-1 confirm: 61.5

What do the screens show for `CC(C)CN1C(=O)c2ccc(NC(=O)c3cccs3)cc2C1=O`?
TIM10 inh: 46.2; tim10-1 inh: inactive; tim23-1 inh: 53.4; NALP1 inh: inactive; SKKanGAS inh: inactive; NLRP3 yeast inh: inactive; TIM10 conf: 49.5; tim23-1 confirm: 54.5

Results for Cc1ccc(/C(N)=N/OC(=O)Cc2ccccc2)cc1 ?
TIM10 inh: inactive; tim10-1 inh: inactive; tim23-1 inh: inactive; NALP1 inh: inactive; SKKanGAS inh: inactive; NLRP3 yeast inh: inactive

What do the screens show for `O=C(NNC(=O)c1cnccn1)c1ccc(Cl)c(Cl)c1`?
TIM10 inh: inactive; tim10-1 inh: inactive; tim23-1 inh: inactive; NALP1 inh: inactive; SKKanGAS inh: inactive; NLRP3 yeast inh: inactive

What do the screens show for `Cc1[nH]c(-c2ccc(F)cc2)cc1C(=O)N1CCN(c2ccc(Cl)cc2)CC1`?
TIM10 inh: 49; tim10-1 inh: inactive; tim23-1 inh: 73; NALP1 inh: inactive; SKKanGAS inh: 54; NLRP3 yeast inh: inactive; TIM10 conf: 42; tim23-1 confirm: 54

What do the screens show for `CCC1CCCCN1C(=S)NC(=O)c1cc(Br)ccc1Cl` (configuration not stated)?
TIM10 inh: 53; tim10-1 inh: inactive; tim23-1 inh: 58; NLRP3 yeast inh: inactive; TIM10 conf: 52; tim23-1 confirm: 53

How did N/C(=N\OC(=O)c1ccc(Cl)c([N+](=O)[O-])c1)c1ccccc1 do in these assays?
TIM10 inh: 71.9; tim10-1 inh: inactive; tim23-1 inh: 81.4; NALP1 inh: inactive; SKKanGAS inh: inactive; NLRP3 yeast inh: inactive; TIM10 conf: 72.2; tim23-1 confirm: 78.3

Results for COc1cc(/C=C/CN2CCN(CCC(C)C)C(CCO)C2)ccc1O (configuration not stated) ?
TIM10 inh: inactive; tim10-1 inh: inactive; tim23-1 inh: inactive; NALP1 inh: inactive; SKKanGAS inh: inactive; NLRP3 yeast inh: inactive

Results for COc1ccccc1CNc1ccc(N2CCCCC2)cc1 ?
TIM10 inh: 54.2; tim10-1 inh: inactive; tim23-1 inh: inactive; NALP1 inh: inactive; SKKanGAS inh: inactive; NLRP3 yeast inh: inactive; TIM10 conf: inactive

What do the screens show for `Brc1cccc(/C=N/Nc2nc(N3CCCCC3)nc(N3CCCCC3)n2)c1`?
TIM10 inh: inactive; tim10-1 inh: inactive; tim23-1 inh: inactive; NALP1 inh: inactive; SKKanGAS inh: inactive; NLRP3 yeast inh: inactive

What do the screens show for `COc1ccccc1C(=O)NC(=S)/C=C1/N(C)c2ccccc2C1(C)C`?
TIM10 inh: 44; tim10-1 inh: inactive; tim23-1 inh: 51; NALP1 inh: inactive; SKKanGAS inh: inactive; NLRP3 yeast inh: inactive; TIM10 conf: inactive; tim23-1 confirm: 42

Results for Nc1nnc(CCS(=O)(=O)c2ccc(Br)cc2)s1 ?
TIM10 inh: inactive; tim10-1 inh: inactive; tim23-1 inh: inactive; NALP1 inh: inactive; SKKanGAS inh: inactive; NLRP3 yeast inh: inactive

How did COc1ccc(CCN2CC(C(=O)N(C)Cc3ccc(C)o3)CCC2=O)cc1 (configuration not stated) do in these assays?
TIM10 inh: inactive; tim10-1 inh: inactive; tim23-1 inh: inactive; NALP1 inh: inactive; SKKanGAS inh: inactive; NLRP3 yeast inh: inactive

What do the screens show for `CCc1oc2ccccc2c1C(=O)CCN1CCCCC1`?
TIM10 inh: 56.5; tim10-1 inh: inactive; tim23-1 inh: 52.5; NALP1 inh: 49.6; SKKanGAS inh: inactive; NLRP3 yeast inh: inactive; TIM10 conf: 41.3; tim23-1 confirm: inactive

Results for CC(=O)N/N=C/c1ccccc1OCCOc1cccc(C)c1 ?
TIM10 inh: 47; tim10-1 inh: inactive; tim23-1 inh: inactive; NALP1 inh: inactive; SKKanGAS inh: inactive; NLRP3 yeast inh: inactive; TIM10 conf: 34

Results for COc1cccc(OCCNC(=O)c2cc(OC)c(OC)c(OC)c2)c1 ?
TIM10 inh: inactive; tim10-1 inh: inactive; tim23-1 inh: inactive; NALP1 inh: inactive; SKKanGAS inh: inactive; NLRP3 yeast inh: inactive

Results for Cc1ccc(C2CC(C(F)(F)F)n3ncc(C(N)=O)c3N2)cc1 (configuration not stated) ?
TIM10 inh: inactive; tim10-1 inh: inactive; tim23-1 inh: inactive; NALP1 inh: inactive; SKKanGAS inh: inactive; NLRP3 yeast inh: inactive

Results for Cc1ccc(OCCNC(=O)c2cccc(S(=O)(=O)NCc3ccccc3)c2)cc1 ?
TIM10 inh: 58.6; tim10-1 inh: inactive; tim23-1 inh: inactive; NLRP3 yeast inh: inactive; TIM10 conf: inactive

How did CN(C)c1cccc(C(=O)n2cc(C(=O)c3cc(F)ccc3O)cn2)c1 do in these assays?
TIM10 inh: inactive; tim10-1 inh: inactive; tim23-1 inh: 57; NALP1 inh: inactive; SKKanGAS inh: inactive; NLRP3 yeast inh: inactive; tim23-1 confirm: 68

Results for COc1cccc(N/N=C/c2cccc(Br)c2O)c1 ?
TIM10 inh: 57; tim10-1 inh: inactive; tim23-1 inh: 58; NALP1 inh: inactive; SKKanGAS inh: 63; NLRP3 yeast inh: inactive; TIM10 conf: 36; tim23-1 confirm: 69

Results for CN(c1ccc(C(=O)Nc2ccc3c(c2)OCO3)cc1)S(C)(=O)=O ?
TIM10 inh: inactive; tim10-1 inh: inactive; tim23-1 inh: inactive; SKKanGAS inh: inactive; NLRP3 yeast inh: inactive

How did O=[N+]([O-])c1cc(C(F)(F)F)ccc1NCCNC(=S)Nc1ccc(Cl)cc1 do in these assays?
TIM10 inh: 56.0; tim10-1 inh: inactive; tim23-1 inh: 80.5; NALP1 inh: inactive; SKKanGAS inh: 73.0; NLRP3 yeast inh: inactive; TIM10 conf: 50.4; tim23-1 confirm: inactive

Results for Oc1ccc2ccccc2c1N=Nc1ccccc1F ?
TIM10 inh: inactive; tim10-1 inh: inactive; tim23-1 inh: inactive; NALP1 inh: inactive; SKKanGAS inh: inactive; NLRP3 yeast inh: inactive
